For orientation: inhibition means the drop in the measured response relative to a control, in per cent.

Our source for the inhibition values is PubChem BioAssay AID1878 (Sanford-Burnham Center for Chemical Genomics, 2009).

About 200 (20%) of roughly 1,000 compounds were called active. A selection follows. Measured potencies and affinities stand elsewhere. Unmarked numbers belong to inactive results. No stated cut-off is given here; in the data, active means inhibition above about 55%; inactive means the rest.

This assay deals with Dual specificity protein phosphatase 3 (Homo sapiens) (UniProt P51452). Nature of the assay: VHR1 phosphatase inhibitors, biochemical (AID 1878). The following applies: recombinant VHR phosphatase, fluorogenic substrate; at 13.3 µM; hits give high values.
Chain of Dual specificity protein phosphatase 3 (Homo sapiens) (P51452 whole entry, looked up): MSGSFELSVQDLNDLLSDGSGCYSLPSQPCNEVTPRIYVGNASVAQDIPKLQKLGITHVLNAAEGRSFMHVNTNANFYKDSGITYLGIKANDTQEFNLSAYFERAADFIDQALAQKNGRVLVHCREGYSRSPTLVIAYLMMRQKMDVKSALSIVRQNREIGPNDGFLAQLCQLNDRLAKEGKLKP
In the case of `COc1cccc(CNc2cc(C)ccn2)c1O`, the inhibition was -6.7%.

For `Cn1c2ccccc2c(=O)c2ccc(C#Cc3ccccn3)cc21`, the inhibition is 75.5% (active).

On to `CN(C)c1nc(N(C)C)nc(N(C#N)Cc2ccc(Cl)cc2)n1`, for which the inhibition is 2%.

As to `Fc1cccc(/C=N/n2c(C3CCCCC3)n[nH]c2=S)c1`, the inhibition is 0.6%.

In the case of `CCOc1cc(/C=C(\C#N)C(=O)Nc2cccc(C(=O)O)c2)ccc1OCc1ccccc1Cl`, the inhibition is 94.8% (active).

Consider `Cn1c(=O)oc2cc(S(=O)(=O)N3CCCC(C(=O)NCc4ccc5c(c4)OCO5)C3)ccc21` (centres undefined), for which the inhibition is 9.1%.

Consider `O=C(c1cccc([N+](=O)[O-])c1)c1ccc2c(c1)C(=O)N(c1c[nH]c(=O)[nH]c1=O)C2=O`, for which the inhibition was -0.9%.

As to `Cc1ccc(CNS(=O)(=O)c2c(C)[nH]c(=O)[nH]c2=O)cc1`, the inhibition was -4.8%.

In the case of `COc1ccc(CCNC(=O)CCNC(=O)N2CC(=O)Nc3ccccc32)cc1`, the inhibition is 13.9%.

On to `COc1ccc(C(=O)C2CCCN(C(=O)c3cccc(N(C)C)c3)C2)cc1OC` (centres undefined), for which the inhibition is 16.4%.

As for `Cc1ccc(S(=O)(=O)NC2CCCCCC2)cc1C(N)=O`, the inhibition is -4.2%.

As to `CCOC(=O)C1=C(N)Oc2ccc3ccccc3c2C1c1cccc(O)c1` (centres undefined), the inhibition is -5.7%.

For `COc1cc(/C=C2/C(=O)NN(c3ccc(Cl)cc3)C2=O)cc(OC)c1O`, the inhibition was 17.9%.

In the case of `COc1cccc(CNC(=O)C2CCN(c3nn4c(=O)cc(C)nc4s3)CC2)c1`, the inhibition is -8.6%.

With `COC(=O)c1ccnc(/C=N/O)c1`, the inhibition is 9.3%.

With `Cc1ccc(Oc2coc3cc(O)ccc3c2=O)cc1`, the inhibition is 1%.

Consider `Cc1ccc(-n2cccc2/C=C2\C(=N)N3N=C(c4ccco4)SC3=NC2=O)cc1`, for which the inhibition is 98.9% (active).

With `CC(=O)c1ccc(NC(=O)CCn2c(=S)oc3ccccc32)cc1`, the inhibition was 40.7%.

For `O=C(CN1CCCCCC1)N/N=C/c1ccc2ccccc2c1`, the inhibition is -6.1%.

As for `COc1ccc(C2=NN(C(=O)CCCC(=O)O)C(c3cn(-c4ccccc4)nc3-c3ccccc3)C2)cc1` (centres undefined), the inhibition was 91.6% (active).

For the compound `CCOC(=O)CN(C)Cc1cn[nH]c1-c1ccc2cc(OC)ccc2c1`, the inhibition was 4%.

In the case of `CCCN1C2CCCC1CC(NC(=O)c1ccc(C(C)(C)C)cc1)C2` (centres undefined), the inhibition is -2.3%.

Take `COc1ccc(CNCC(O)(c2ccccc2)c2ccc(F)cc2)cc1OC` (centres undefined): the inhibition was 13%.

With `CN(CCO)CCOCCOc1cccc2ccccc12`, the inhibition was -15.7%.

On to `C=CCN1C(=O)C2(OCCO2)c2cc(C)ccc21`, for which the inhibition is -6.3%.

In the case of `Cc1cc(C(=O)N/N=C/c2cc([N+](=O)[O-])cc(C)c2O)n[nH]1`, the inhibition is 76.1% (active).

As to `O=c1c2c3nc4ccccc4nc3n(-c3ccc4c(c3)OCCO4)c2ncn1C1CCCC1`, the inhibition is 96.5% (active).

As for `CCc1ccccc1S(=O)(=O)c1c(C)cc(C)nc1Cl`, the inhibition was -1.3%.

Consider `Cc1ccc(-n2nc3c(=O)n(CCCC(=O)NCc4ccco4)nc(C)c3c2C)cc1`, for which the inhibition was -4.7%.

For the compound `O=C(N=C1SC2CS(=O)(=O)CC2N1c1ccc(F)cc1F)C1CC1` (centres undefined), the inhibition was -8.3%.

Regarding `COc1nc(Nc2nc3ccccc3c(=O)[nH]2)nc2ccc(C)cc12`, the inhibition was 89.8% (active).

Consider `CN1CCN(CCNC(=O)Cn2c(=O)c3cccn3c3ccc(F)cc32)CC1`, for which the inhibition is -1%.

For the compound `O=C(CSc1nc2ccccc2n1CCc1ccccc1)c1ccc(O)c(O)c1`, the inhibition was 98.7% (active).

As to `O=S(=O)(NCCc1csc(-c2cccnc2)n1)c1ccc(F)cc1`, the inhibition was -3.7%.

On to `Cc1ccc(C(=O)Nc2ccccc2N2CCCC2)cc1`, for which the inhibition was 21%.

For the compound `Cc1ccc2nc(/C(C#N)=C/c3ccc(-c4cccc([N+](=O)[O-])c4)o3)[nH]c2c1`, the inhibition was 96.4% (active).

With `CSc1ncccc1C(=O)NC1CCN(Cc2ccccc2)CC1`, the inhibition was 2.3%.

For `Cc1csc(NC(=O)CCCC(=O)O)c1-c1nc2ccccc2s1`, the inhibition was 98.8% (active).

Turning to `COc1ccc(Br)cc1S(=O)(=O)N1CCCc2ccccc21`, the inhibition is -6.5%.

Take `Cc1ccc2nc(NC(=O)C3CC3C)sc2c1` (centres undefined): the inhibition was -7.4%.

As for `Cc1cccc(CC(=O)Nc2cccnc2)c1`, the inhibition was -5.3%.

On to `CC(C)(C)CN1CCC(Oc2cccc(C(=O)N3CCNC(=O)C3(C)C)c2)CC1`, for which the inhibition is 6.9%.

In the case of `CS(=O)(=O)NN1C(=O)c2ccccc2NC1c1ccccc1F` (centres undefined), the inhibition is -7.9%.

In the case of `COc1ccccc1N1CCN(S(=O)(=O)c2ccc3c(c2)CC(C)N3C(C)=O)CC1` (centres undefined), the inhibition was 2.4%.

Take `Oc1ccc(-c2nc3ccccc3nc2-c2ccccc2)cc1`: the inhibition is -3.2%.

As to `COC(=O)c1cccc(CSC(=S)N2CCCC2)c1`, the inhibition was -7.9%.

As for `CCN(CC)CCC(=O)N1c2ccccc2CCc2ccc(NC(=O)OC(C)C)cc21`, the inhibition is 3.9%.

For `CCC(CO)(CO)N(CC(=O)Nc1ccc(OC)cc1)CC(=O)Nc1ccc(OC)cc1`, the inhibition is 5.4%.

In the case of `CC1CCCCN1CCCNC(=O)C1CCN(c2nnc(-n3cccc3)s2)CC1` (centres undefined), the inhibition was -30.3%.

`Cc1ccccc1S(=O)(=O)Cc1ccc(C(=O)NCCCN2CCCC2)o1`: the inhibition was -7.1%.

`O=C(Nc1cccc(Cl)c1)OCCOc1ccccc1`: the inhibition is -0.9%.

Turning to `Cc1cccc(NC(=O)COc2ccc(/C=C\c3[nH]c(=O)[nH]c(=O)c3[N+](=O)[O-])cc2)c1`, the inhibition is 98.7% (active).

As to `Cn1c(SCC(=O)Nc2ccc(N3CCOCC3)cc2)nnc1-c1ccco1`, the inhibition is 1%.

`CCn1cc(CCC(=O)NCCN2CCOCC2)c2ccccc21`: the inhibition was -13.7%.

Turning to `COc1cccc(-c2ocnc2C(=O)Nc2ccc(N3CCOCC3)cc2N2CCOCC2)c1`, the inhibition was -5.2%.

Take `Cc1ccc2c(c1)N(CC(=O)NCCCN1CCCCC1)C(=O)CO2`: the inhibition is 2.3%.

Consider `CCC(=O)N1c2ccc(S(=O)(=O)NCCc3ccc(C)cc3)cc2CC1C` (centres undefined), for which the inhibition is 7.9%.

Consider `COc1cc2ccccc2cc1C(=O)NC(=S)Nc1cccc(C(=O)O)c1`, for which the inhibition is 55% (active).

In the case of `Cc1sc2ncn(CC(=O)N3CCCC(C)C3)c(=O)c2c1S(=O)(=O)N1CCCCC1` (centres undefined), the inhibition is 7.1%.

Regarding `Cc1cc(C)c(S(=O)(=O)Nc2ccc(N(C)C)cc2)c(C)c1-n1cnnn1`, the inhibition is -1.2%.

Turning to `CC1=C(C(=O)OCC2CCCCC2)C(c2ccc(F)cc2)NC(=O)N1` (centres undefined), the inhibition is -8.4%.

Regarding `CC1CCN(CCc2nc3cc(NC(=O)C(C)C)ccc3n2C)CC1`, the inhibition was 9.3%.

In the case of `CN1C(=O)CN=C(c2ccc(Cl)cc2)c2cc(Cl)ccc21`, the inhibition was 16%.

As for `CCOc1cc(/C=C(/C#N)C(=O)Nc2ccc(OC)cc2)ccc1OCc1ccc(C(=O)O)cc1`, the inhibition is 90.9% (active).

On to `C=CCC(=O)NC1CC(C)(C)Cc2c1cnn2-c1ccc(C)cc1` (centres undefined), for which the inhibition is -12.1%.

With `CN1CCC(N(C)S(=O)(=O)c2ccc(Cl)cc2)CC1`, the inhibition was -9.6%.

On to `O=C(Nc1ccnn1C1CCN(C2CCCC2)CC1)c1ccccc1`, for which the inhibition is -11.4%.

As for `O=C(c1ccc(CS(=O)c2ccccc2Cl)o1)N1CCN(c2ccccc2)CC1` (centres undefined), the inhibition was 2.8%.

Consider `O=[N+]([O-])c1cccc2c([As](=O)(O)O)cccc12`, for which the inhibition was 0.9%.

On to `COc1cccc(NC(=O)NCCN2CCCCC2)c1`, for which the inhibition was -15.8%.

As for `Cc1ccccc1CCN1CCCC(CN(C)C(=O)C(=O)c2ccco2)C1` (centres undefined), the inhibition is 9.9%.

Turning to `CCC(C)(C)NC(=O)CN(C(=O)CCC(=O)Nc1nccs1)c1ccc2c(c1)OCCO2`, the inhibition was 1.8%.

For the compound `Cc1c(CCCN)c2ccccc2n1Cc1ccccc1`, the inhibition was -12.5%.

For `CCOc1ccccc1OCCN1CCCC1`, the inhibition was -12.9%.

For `COCCN(CC1CCCN(C2Cc3ccccc3C2)C1)C(=O)CSC` (centres undefined), the inhibition was -11.6%.

Take `CCc1ccc(/C=C/c2c([N+](=O)[O-])c(=O)n(C)c(=O)n2C)cc1`: the inhibition is 3.6%.

Consider `CCOc1ccccc1NC(=O)C1CCN(C(=O)c2cccs2)CC1`, for which the inhibition was -20.3%.

Take `CN(C)c1ccc(N=Cc2cccn2C)cc1`: the inhibition was 0.6%.

Regarding `COc1ccc(Cn2c(-c3ccc(C)cc3)nc3c(c(=O)c4ccccc4n3C)c2=O)cc1`, the inhibition was 85.9% (active).

Consider `Cc1cc(C)cc(N2CC(O)=C(c3nc4ccccc4c(=O)[nH]3)C2=N)c1`, for which the inhibition is 60.5% (active).

In the case of `Cc1cc(-c2ccc(C)c(S(=O)(=O)NCCCN(Cc3ccccc3)C(C)C)c2)on1`, the inhibition was 3.1%.

Turning to `Cc1ccc(S(=O)(=O)NC(CC(=O)NC2CCCC2)c2ccco2)cc1` (centres undefined), the inhibition is 23.6%.

For `CCc1c(C)nc2c(-c3ccccc3)c(-c3ccccc3)[nH]n2c1=O`, the inhibition was 1.4%.

Take `Cc1ccc(/C=N/N(C)C2=NS(=O)(=O)c3ccccc32)cc1`: the inhibition was 21.9%.

`CCC(C)NC(=O)c1ccc(CSCc2ccc(Cl)cc2)o1` (centres undefined): the inhibition is -3.4%.

As for `CC1CCC(NCCNC(=O)c2ccco2)CC1` (centres undefined), the inhibition was -9.5%.

For the compound `O=C(COc1ccccc1)NCCc1cnc[nH]1`, the inhibition was -4.2%.

`CCOc1ccc(N(C)C(=O)CCc2nnc3ccc(N4CCOCC4)nn23)cc1`: the inhibition was -3.3%.

Turning to `COc1ccc(Br)cc1/C=N/n1nnnc1N`, the inhibition was 5.9%.

Regarding `O=C(CNCCc1ccccc1)Nc1ccc(C(=O)N2CCCCC2)cc1`, the inhibition was 3.1%.

As for `CCc1nn(CC(=O)NCCCN(C)C2CCCCC2)c(=O)c2cc3occc3n12`, the inhibition is 7.4%.

Take `CSc1ncc(C(=O)Nc2ccccc2Cl)c(C)n1`: the inhibition is -1.1%.

As to `OC(CN1CCC(Cc2ccccc2)CC1)c1ccccc1` (centres undefined), the inhibition is 3.5%.

In the case of `Cc1nc([N+](=O)[O-])cn1Cc1cccc2ccccc12`, the inhibition is -13.3%.
